Assay outcomes as filed in PubChem BioAssay.
SMN2 splice up: qHTS Assay for Enhancers of SMN2 Splice Variant Expression | HEK293 SMN2-luciferase splicing reporter, luminescence, 30-36 h | Potency, µM (titrated, usually from 46.1 µM), inactives show at the highest dose activity change, positive = activation, hits mostly activators | AID 1458, 2008 | 210,000 tested, 2.8% active; note: % of control where 0% means no effect; nearly all actives have a fitted effect of over 55% in size
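HEK293 cells carry an SMN2 […]–luciferase reporter in which exon 7 inclusion puts luciferase in frame. Cells were plated 10-12 h before compound addition, then incubated 30-36 h at 37C. ONE-Glo luminescence was read; sodium butyrate at 4.5 mM final served as control.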
ELG1 DNA repair: qHTS screen for small molecules that inhibit ELG1-dependent DNA repair in human embryonic kidney (HEK293T) cells expressing luciferase-tagged ELG1 | 330,000 tested, 2.3% active | HEK293T ELG1-luciferase reporter, luminescence, 16 h; DNA damage induced by 5-fluorouridine | Potency, µM (top dose mostly 46.1 µM), for inactives: at the top dose activity change, negative = inhibition, actives largely listed as inhibitors; note: % is set by controls: 0 for no effect and ±100 for the full control effect; nearly all actives have a fitted effect of over 55% in size
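DMSO vehicle served as the neutral condition. Each well held 2,000 cells given 5-fluorouridine plus compound; after 16 hr at 37 °C/5% CO2, ONE-Glo was added and luciferase measured 30 min later.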
Rab9 prom act: qHTS Assay for Rab9 Promoter Activators; Potency, µM (doses to about 9.22 µM), inactives show at the highest dose activation, negative = inhibition, actives largely listed as activators; 320,000 tested, 2.8% active; Huh7 Rab9 promoter-luciferase reporter, luminescence, 24 h; note: % of control where 0% means no effect; nearly all actives have a fitted effect of over 60% in size
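Huh7 reporter line, Rab9 promoter upstream of luciferase. Compound exposure 24 h at 37 °C in reduced-serum medium with 10% FBS. Read-out: luminescence.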
ELG1 genotox: qHTS screen for small molecules that induce genotoxicity in human embryonic kidney (HEK293T) cells expressing luciferase-tagged ELG1; HEK293T ELG1-luciferase reporter, luminescence, 16 h; Potency, µM (top dose mostly 46 µM), for the others: top-dose activity change, positive = activation, usual class: activators; 330,000 tested, 1.3% active; note: % of control where 0% means no effect; nearly all actives have a fitted effect of over 60% in size
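16 hr compound incubation (37 °C, 5% CO2) of HEK293T cells carrying luciferase-tagged ELG1; luciferase then measured by ONE-Glo luminescence after 30 min at RT.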
NPC1 promoter act: qHTS Assay for NPC1 Promoter Activators. Huh7 NPC1 promoter luciferase reporter, 24 h. AID 485313, 2010. Potency, µM (top dose mostly 9.22 µM), inactives show at the highest dose activation, actives largely listed as activators. 320,000 tested, 2.4% active; note: % of control where 0% means no effect; nearly all actives have a fitted effect of over 60% in size
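Luminescence read-out of NPC1 promoter-driven luciferase in stably transfected Huh7 cells; compounds delivered in DMSO and left 24 h at 37C, 5% CO2, qHTS titration format.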
FLuc counter: qHTS profiling assay for firefly luciferase inhibitor/activator using purifed enzyme and Km concentrations of substrates (counterscreen for miR-21 project); Luciferin 4-monooxygenase (Photinus pyralis), P08659; purified FLuc, Km substrates, luminescence inhibition; Potency, µM (series often up to 57.5 µM), inactives show top-dose activity change, negative = inhibition, usual class: inhibitors; 360,000 tested, 6.9% active;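 note: plate controls were vehicle for no effect and reference inhibitor for full effect; nearly all actives have a fitted effect of over 55% in size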
Target sequence (P08659 whole entry, looked up): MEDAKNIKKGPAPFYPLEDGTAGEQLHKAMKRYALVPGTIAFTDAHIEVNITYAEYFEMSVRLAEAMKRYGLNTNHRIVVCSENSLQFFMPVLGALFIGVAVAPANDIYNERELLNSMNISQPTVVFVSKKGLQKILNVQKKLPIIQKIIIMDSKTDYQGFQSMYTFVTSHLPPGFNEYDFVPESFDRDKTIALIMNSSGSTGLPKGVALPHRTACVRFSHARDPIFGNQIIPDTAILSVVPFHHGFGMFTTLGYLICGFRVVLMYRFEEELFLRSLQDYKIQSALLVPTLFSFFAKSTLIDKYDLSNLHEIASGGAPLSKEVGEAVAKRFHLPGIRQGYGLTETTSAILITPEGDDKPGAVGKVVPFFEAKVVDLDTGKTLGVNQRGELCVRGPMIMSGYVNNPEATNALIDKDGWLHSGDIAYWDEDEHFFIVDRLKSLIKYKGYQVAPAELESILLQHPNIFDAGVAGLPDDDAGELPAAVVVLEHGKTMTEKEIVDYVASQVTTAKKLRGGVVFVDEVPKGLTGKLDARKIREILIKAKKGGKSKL
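Purified P. pyralis luciferase (10nM final) with 10uM D-luciferin and 10uM ATP (Km levels) in 50mM Tris acetate pH 7.5, 10mM Mg acetate, 0.01% Tween-20, 0.05% BSA; qHTS 6-point titration, ~60 µM downward; luminescence read.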
* marks the source's active call; other numbers are inactive results; ? = inconclusive; nt = no result given; [ ] = another dose, or the depositor's remark. Most compounds without a hit are left out; they make up all but 9.4% or so of the library. Calls come from the whole dose curve; as a rule, active = well fitted curve in the direction sought with a large enough effect; inconclusive = small, poorly fitted or top-dose-only effect, or another doubt; inactive = no such curve, though single readings can be large; an effect the other way counts as inactive or inconclusive. Potency is the fitted concentration of half-maximal effect.

SMILES	SMN2 splice up	ELG1 DNA repair	Rab9 prom act	ELG1 genotox	NPC1 promoter act	FLuc counter
CCOC(=O)c1c(-c2ccccc2)csc1NC(=O)c1cc(-c2cccc(OC)c2)on1	3.9%	nt	nt	nt	nt	-5.3%
CCOC(=O)C1CCCN(C(=O)c2cn(C)c3ccc(S(=O)(=O)N4CCCC4)cc3c2=O)C1 (stereo not given)	11.2µM*	-6.6%	-8.5%	1.6%	-0.4%	-1.1%
Cc1cccc(C)c1Nc1nc2ccccc2o1	-15.1%	-7.3%	-3.2%	-7.3%	-1.9%	4.8%
CC1CCN(S(=O)(=O)c2ccc3c(c2)c(=O)c(C(=O)NCc2ccco2)cn3C)CC1	-25.3%	18.4µM*	1.3%	-6.7%	-2.0%	-0.2%
CCOC(=O)C1=C(O)/C(=C\c2cccc(OC)c2)N=C1C	-11.1%	5.9%	1.3%	-0.8%	-2.8%	-12.5%
CCn1cc(C(=O)NCC2CCCO2)c(=O)c2cc(S(=O)(=O)N(C)C3CCCCC3)ccc21 (stereo not given)	-7.9%	16.4µM*	-1.6%	-6.5%	-3.2%	0.2%
O=C(NNC(=O)c1ccc(O)cc1O)c1ccc(Cl)cc1	14.0%	?	5.4%	?	13.8%	?
Cc1ccccc1Nc1c(-c2c[nH]c3ccccc23)nc2cccc(C)n12	11.2µM*	nt	nt	nt	nt	1.6%
Cc1ccc(N2CCn3c2nc2c3c(=O)n(CCc3ccccc3)c(=O)n2C)cc1C	nt	nt	nt	nt	nt	0.3%
O=C(CSc1nc2ccccc2o1)NCc1ccc2c(c1)OCO2	?	?	3.5%	20.6µM*	-1.4%	?
COc1cc(OC)c(NS(=O)(=O)c2cc(-c3cnc(C)o3)ccc2OC)cc1Cl	nt	nt	nt	nt	nt	-2.5%
FC(F)(F)c1cnc(-c2cnc3c(-c4ccc(Cl)cc4)cnn3c2)c(Cl)c1	4.1%	5.6%	-2.6%	-1.0%	-2.7%	-2.8%
N#CCCn1cc(/C=N/NC(N)=S)c(-c2ccc(-c3ccccc3)cc2)n1	23.2%	25.9µM*	-9.5%	-3.3%	-1.0%	-1.7%
CCN(CC)S(=O)(=O)c1ccc2c(c1)N(CC(=O)Nc1ccc(C)cc1C)C(=O)C1CCCN21 (stereo not given)	nt	nt	nt	nt	nt	-5.9%
O=C(N/N=C/c1cccc2ccccc12)c1cc2ccccc2o1	nt	-9.3%	0.8%	-0.1%	-0.5%	?
CC(C)COc1ccc(/C(=N/O)c2ccccc2)cc1	-13.5%	?	21.6%	?	20.1%	16.9µM*
C=C(C)COc1ccc(-c2n[nH]c(C)c2-c2ccc(OC)c(OC)c2)c(O)c1	nt	20.6µM*	-23.9%	4.6%	-19.7%	-3.9%
O=C(O)c1ccc(COc2ccc(Cl)cc2)o1	11.2µM*	?	23.0%	?	30.0%	26.9µM*
O=[N+]([O-])c1ccc(C(O)C(CO)NC(=S)Nc2ccccc2)cc1 (stereo not given)	nt	8.2µM*	-4.6%	-5.1%	-2.0%	2.6%
COc1ccc(-c2cc(C(=O)NCC3CCCO3)on2)cc1OC (stereo not given)	nt	?	-4.1%	5.2%	-5.2%	-9.3%
CCSc1nnc(NC(=O)[C@@H](NC(=O)c2cc(OC)cc(OC)c2)C(C)C)s1	1.4%	-13.4%	15.5%	-2.2%	-3.1%	?
CCC(=O)N1CCc2cc(Br)cc(S(=O)(=O)N(CC)Cc3ccccc3)c21	6.5%	nt	nt	nt	nt	5.3%
Cn1c(=O)c(C(=O)COC(=O)c2cc(C(F)(F)F)nc3c(C(F)(F)F)cccc23)c(N)n(Cc2ccccc2)c1=O	-3.2%	nt	nt	nt	nt	nt
O=C(N/N=C1/CC2CCC1C2)c1cc2ccccc2cc1O (stereo not given)	nt	-12.2%	4.0%	-2.7%	15.6%	15.1µM*
COc1cc(CN(C(=O)c2oc3ccccc3c2C)C2CCS(=O)(=O)C2)cc(OC)c1OC (stereo not given)	12.2%	nt	nt	nt	nt	-1.6%
SMILES	SMN2 splice up	ELG1 DNA repair	Rab9 prom act	ELG1 genotox	NPC1 promoter act	FLuc counter
CCc1ccc(NC(=O)CN(C)S(=O)(=O)c2ccc3c(c2)c(=O)n(C)c(=O)n3C)cc1	7.9%	nt	nt	nt	nt	-14.9%
O=c1[nH]nc(SCc2nc3ccccc3s2)n1C1CC1	?	?	?	20.6µM*	9.9%	23.9µM*
COc1ccc([C@]23Cc4ccccc4C(O2)c2c(cc(C)n(Cc4ccccc4)c2=O)O3)cc1	nt	nt	-4.5%[1.84 µM]	nt	4.3%[1.84 µM]	3.3%[11.5 µM]
O=C(COc1ccc(NC(=O)c2cccs2)cc1)c1ccc(F)cc1	nt	14.1%	17.6%	22.1%	11.0%	1.9µM*
N/C(=N\OC(=O)c1ccc(Br)cc1)c1ccncc1	?	?	?	?	?	4.78µM*
O=C(Nc1cccc(Cl)c1)Nc1nc(-c2ccccc2)cs1	-35.5%	?	-1.6%	-1.2%	6.5%	-4.1%
Cc1cccc(-c2cc(C(=O)Nc3cccnc3)c3ccccc3n2)c1	nt	?	3.8%	-15.3%	-3.0%	15.1µM*
Fc1ccc(-c2nnc3ccc(N4CCc5ccccc5C4)nn23)cc1	-36.5%	18.4µM*	3.0%	-11.0%	-3.5%	0.0%
CN(C)S(=O)(=O)Oc1cccc(C(=O)Nc2ccc(Cl)cc2)c1	3.6%	?	?	5.2%	?	3.38µM*
Nc1c(C(=O)N2CCCCC2)sc2nc3c(cc12)CCCC3	nt	?	2.82µM*	6.51µM*	2.51µM*	6.75µM*
CCOC(=O)c1cnn2c(C(F)(F)F)cc(-c3ccc(Br)cc3)nc12	nt	nt	nt	nt	nt	1.5%
O=C(Nc1ccc2c(c1)OCO2)c1c(F)cccc1F	10µM*	?	3.16µM*	?	3.55µM*	12µM*
C[C@@]12C=CC(=O)C=C1CC[C@@H]1[C@@H]2[C@H](O)C[C@]2(C)[C@@H]1CC[C@]2(O)C(=O)CO	-5.2%[20.6 µM]	nt	nt	nt	nt	nt
COc1cc(NC(=O)C(CCSC)NS(=O)(=O)c2ccc3c(c2)oc(=O)n3C)cc(OC)c1 (stereo not given)	nt	nt	nt	nt	nt	-4.1%
Nc1nnc(SCC(=O)Nc2cccc(S(=O)(=O)N3CCOCC3)c2)s1	nt	?	-5.8%	-0.7%	-3.8%	-11.6%
Nc1c(C(=O)NCC2CCCO2)sc2nc3c(c(-c4ccco4)c12)CC/C3=C\c1ccco1 (stereo not given)	-0.7%	-25.5%	3.1%	0.8%	0.7%	5.36µM*
COc1cc(C(=O)N=c2sc3c(C)ccc(OC)c3n2C)cc(OC)c1OC	nt	-5.2%	2.0%	4.2%	-1.3%	?
CCNC(=S)N/N=C/c1cc(C)n(-c2ccc(Cl)cc2)c1C	17.8µM*	?	?	?	?	16.9µM*
O=C1NC(=O)/C(=C/c2ccc3c(c2)OC(F)(F)O3)S1	nt	nt	?	nt	8.2µM*	nt
c1ccc(-n2cnc3cc(NCc4ccco4)ccc32)cc1	12.6µM*	?	?	?	?	9.53µM*
